Reference: PubChem BioAssay (NCATS)
Records with an inconclusive call do not appear. The source made the active and inactive calls. Unless noted, calls come from the whole dose curve; as a rule, active = well fitted curve in the direction sought with a large enough effect; inconclusive = small, poorly fitted or top-dose-only effect, or another doubt; inactive = no such curve, though single readings can be large; an effect the other way counts as inactive or inconclusive.

Tests used:
[1] = target: Pyruvate kinase (Leishmania mexicana) (UniProt Q27686); assay: qHTS Validation Assay for Inhibitors of Leishmania Mexicana Pyruvate Kinase (AID 945)
Outline: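 qHTS eight-point titrations against 0.2 nM LmPYK (E451W) in imidazole buffer pH 7.2 with 0.5 mM PEP, 0.1 mM ADP; 1 h, room temperature. Readout: PKLight luminescence, normalized to neutral DMSO wells.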

[2] = target: Pyruvate kinase PKM (Homo sapiens) (UniProt P14618); assay: qHTS Assay for Activators of Human Muscle Pyruvate Kinase (AID 954; active = well fitted curve in the direction sought with a large enough effect, not every such curve was filed as active)
Outline: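 Enzyme was run at intermediate activity so both inhibitors and activators could be detected. ATP formed from ADP and PEP by 0.1 nM human PKM2 during a 1 h room-temperature incubation was quantified by coupled luciferase luminescence.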

[3] = MultiTox-Fluor Cytotoxicity Assay - LYMP1-001 - Dead Cells (AID 946);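 note: cells exposed to compound for 16 h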
Outline: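 In this qHTS, 15 uM tetraoctylammonium bromide defined 100% and DMSO defined basal activity. Lymphoblastoid cells (LYMP1-001, 2500 per well) received compound for 16 hr at 37 C before a fluorogenic dead-cell substrate readout at 485/520 nm.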

[4] = Cell Viability - LYMP1-002 - Assay at 16 hr (AID 948)
Excerpt: (§1) NIH Chemical Genomics Center [NCGC]
(§2) NIH Molecular Libraries Screening Centers Network [MLSCN]
(§3) National Institutes of Environmental Health Sciences [NIEHS]
(§4) National Toxicology Program [NTP]
We have developed a 1536-well cell-based assay for quantitative high throughput screening (qHTS) against a number of cell lines to determine in vitro cytotoxicity of small molecules. This particular assay uses a human lymphoblastoid cell line (LYMP1-002) purchased from Coriell Institute for Medical Research.
(§5) NCGC Assay Protocol Summary:
The CellTiter-Glo luminescent cell viability assay (Promega) is a homogeneous method to measure the number of viable cells in culture. The end point readout of this assay is based on quantitation of intracellular ATP, an indicator of metabolic activity, using the luciferase reaction. Luciferase catalyzes the oxidation of beetle Luciferin to oxyluciferin and light in the presence of ATP. The luminescent signal is proportional to amount of ATP present.
Using the CellTiter-Glo luminescent cell viability assay, the amount of cellular ATP was measured in the lymphoblastoid cell line with complete culture medium following compound treatment for 16 hours. The assay was performed in opaque white Kalypsys 1536-well plates. In the screen, tetraoctylammonium bromide was used as positive control. Library compounds were measured for their ability to cause acute toxicity in the cell line, as reflected by a decrease in intracellular ATP levels, in a concentration-dependent manner. […] AC50 values were determined from concentration-response data modeled with the standard Hill equation.
qHTS protocol for CellTiter Glo lymphoblastoid cellular assay
[Step] [Parameter] [Value] [Description]
1. Reagent; 5 uL; 2500 lymphoblastoid cells/well
2. Time; 5 hr; 37 C incubation
4. Controls; 23 nL; Tetraoctylammonium bromide 6.4pM to 92 uM
5. Time; 16 hr; 37 C incubation
6. Reagent; 5 uL; CellTiter Glo reagent […]
8. Detection; Luminescence; Viewlux plate reader
Keywords: cell viability, cytotoxicity, lymphoblastoid cell line, luminescence, NTPHTS, NTPHTS_NCGC, NIEHS, DSSTox, MLSMR, MLSCN, NIH Roadmap, qHTS, NCGC

[5] = MultiTox-Fluor Cytotoxicity Assay - LYMP1-002 - Live Cells (AID 955)
Outline: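 Cytotoxicity in the human lymphoblastoid line LYMP1-002 is measured as loss of live-cell protease activity after 16 h treatment in complete culture medium. AC50 is derived from Hill-equation fits of qHTS concentration-response data.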

[6] = MultiTox-Fluor Cytotoxicity Assay - LYMP1-002 - Dead Cells (AID 960);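 note: cells exposed to compound for 16 h at 37 °C; nearly all actives have a fitted effect of over 60% in size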
Outline: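 Acute cytotoxicity in a human lymphoblastoid line is scored as rising dead-cell protease signal after 16 hr exposure at 37 C, measured fluorometrically (485/520).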

[7] = Cell Viability - LYMP2-001 (AID 921);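 note: series mostly up to about 92 µM; cells exposed to compound for 24 h at 37 °C; nearly all actives have a fitted effect of over 70% in size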
Excerpt: as §1, §2, §3, §4
We have developed a 1536-well cell-based assay for quantitative high throughput screening (qHTS) against a number of cell lines to determine in vitro cytotoxicity of small molecules. This particular assay uses a human lymphoblastoid cell line (LYMP2-001) purchased from Coriell Institute for Medical Research.
as §5
The CellTiter-Glo luminescent cell viability assay (Promega) is a homogeneous method to measure the number of viable cells in culture. The end point readout of this assay is based on quantitation of intracellular ATP, an indicator of metabolic activity, using the luciferase reaction. […]
Using the CellTiter-Glo luminescent cell viability assay, the amount of cellular ATP was measured in the lymphoblastoid cell line with complete culture medium following compound treatment for 24 hours. […] Library compounds were measured for their ability to cause acute toxicity in the cell line, as reflected by a decrease in intracellular ATP levels, in a concentration-dependent manner. […] AC50 values were determined from concentration-response data modeled with the standard Hill equation. […]
8. Detection; Luminescence; Viewlux plate reader […]

[8] = MultiTox-Fluor Cytotoxicity Assay - LYMP1-001 - Live Cells (AID 947)
[9] = Confirmation and Secondary Assay for Modulators of Hemoglobin Beta Chain Splicing at IVS2 654 locus (AID 910);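 note: HeLa cells stably carrying EGFP split by mutant beta-globin IVS2-654 intron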
Outline: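 HeLa cells stably expressing EGFP interrupted by β-globin IVS2-654 intron, seeded overnight in Opti-MEM/2% FCS, then treated 2 days at 37 °C. Restored splicing read as total peak GFP intensity per well by laser scanning cytometry (488 nm excitation, 500–520 nm emission); 500 nM antisense PNA as control.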

[10] = Confirmation and Secondary Assay for Modulators of Hemoglobin Beta Chain Splicing at IVS2 705 locus (AID 930);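 note: HeLa cells stably expressing the EGFP-705 splicing reporter; GFP fluorescence per well restored by corrected splicing of the IVS2-705 intron in EGFP; series mostly up to about 46 µM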
Outline: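 First, HeLa EGFP-705 cells are seeded at 500/well in Optimem with 2% FCS and left overnight. Next, compound or DMSO is added for 2 days. Finally wells are laser-scanned and total peak GFP intensity scored.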

Measured: outcome

Chain of Pyruvate kinase PKM (Homo sapiens) (P14618 whole entry, looked up): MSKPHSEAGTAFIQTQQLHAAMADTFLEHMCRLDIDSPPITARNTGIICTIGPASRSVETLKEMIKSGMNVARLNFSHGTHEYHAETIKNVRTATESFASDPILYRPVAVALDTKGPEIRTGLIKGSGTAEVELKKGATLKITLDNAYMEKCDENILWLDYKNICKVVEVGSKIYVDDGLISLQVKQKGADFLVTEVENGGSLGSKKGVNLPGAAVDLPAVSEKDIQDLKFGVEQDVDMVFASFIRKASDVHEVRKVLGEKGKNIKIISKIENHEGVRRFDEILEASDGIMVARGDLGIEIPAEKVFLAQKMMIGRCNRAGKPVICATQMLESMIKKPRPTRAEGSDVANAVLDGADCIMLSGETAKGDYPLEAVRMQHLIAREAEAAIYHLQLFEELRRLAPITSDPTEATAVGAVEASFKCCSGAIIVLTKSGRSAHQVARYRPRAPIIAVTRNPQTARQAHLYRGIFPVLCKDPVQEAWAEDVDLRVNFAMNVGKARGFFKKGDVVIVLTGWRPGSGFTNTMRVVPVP
Chain of Pyruvate kinase (Leishmania mexicana) (Q27686 2-499 E452W): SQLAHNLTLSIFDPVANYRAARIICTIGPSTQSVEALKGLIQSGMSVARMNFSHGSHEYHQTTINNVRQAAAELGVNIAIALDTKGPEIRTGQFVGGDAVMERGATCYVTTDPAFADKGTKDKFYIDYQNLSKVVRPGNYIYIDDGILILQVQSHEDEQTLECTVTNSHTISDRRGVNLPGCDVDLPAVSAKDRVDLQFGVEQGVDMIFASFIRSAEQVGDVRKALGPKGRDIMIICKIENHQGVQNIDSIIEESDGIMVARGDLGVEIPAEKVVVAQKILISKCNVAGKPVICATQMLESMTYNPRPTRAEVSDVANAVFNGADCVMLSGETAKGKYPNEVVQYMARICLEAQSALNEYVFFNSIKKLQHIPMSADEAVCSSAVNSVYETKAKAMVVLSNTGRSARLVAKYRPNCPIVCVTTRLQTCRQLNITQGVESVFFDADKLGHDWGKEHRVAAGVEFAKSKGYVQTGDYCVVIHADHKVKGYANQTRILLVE

CC(=O)O[C@H]1C(=O)[C@@]2(C)[C@H]([C@H](OC(=O)c3ccccc3)[C@]3(O)C[C@H](OC(=O)[C@H](O)[C@@H](NC(=O)c4ccccc4)c4ccccc4)C(C)=C1C3(C)C)[C@]1(OC(C)=O)CO[C@@H]1C[C@@H]2O
inactive: [1] | [2]

Nc1ccccc1N
inactive: [3] | [4] | [5] | [6]

Cc1ccc(N)cc1O
inactive: [7] | [3] | [8] | [4] | [5] | [6]

CC(=O)c1cc2c(cc1O)OC(C)(C)C=C2
inactive: [9] | [10]

CC(C)C(N)C(=O)OCCOCn1cnc2c(=O)[nH]c(N)nc21 (stereo not drawn)
inactive: [10]

CC(=O)O[C@@H]1CC(C)=C2[C@H]1[C@H](C)CC[C@H]2/C=C(\C)C(=O)O
inactive: [7] | [3] | [8] | [4] | [5] | [6]

CC(C)[N+]1(C)C2CCC1CC(OC(=O)C(CO)c1ccccc1)C2 (stereo not drawn)
inactive: [9] | [10]
